ALOX12 inh: Primary qHTS assay for inhibitors of human arachidonate 12S-lipoxygenase (ALOX12): Round 2 | Polyunsaturated fatty acid lipoxygenase ALOX12 (Homo sapiens), P18054 | purified 12hLO, xylenol orange hydroperoxide absorbance | Potency, µM (series often up to 108 µM), hits mostly inhibitors | hit rate 1.1% among 580,000 | AID 1671190, 2021
Target sequence (P18054 whole entry, looked up): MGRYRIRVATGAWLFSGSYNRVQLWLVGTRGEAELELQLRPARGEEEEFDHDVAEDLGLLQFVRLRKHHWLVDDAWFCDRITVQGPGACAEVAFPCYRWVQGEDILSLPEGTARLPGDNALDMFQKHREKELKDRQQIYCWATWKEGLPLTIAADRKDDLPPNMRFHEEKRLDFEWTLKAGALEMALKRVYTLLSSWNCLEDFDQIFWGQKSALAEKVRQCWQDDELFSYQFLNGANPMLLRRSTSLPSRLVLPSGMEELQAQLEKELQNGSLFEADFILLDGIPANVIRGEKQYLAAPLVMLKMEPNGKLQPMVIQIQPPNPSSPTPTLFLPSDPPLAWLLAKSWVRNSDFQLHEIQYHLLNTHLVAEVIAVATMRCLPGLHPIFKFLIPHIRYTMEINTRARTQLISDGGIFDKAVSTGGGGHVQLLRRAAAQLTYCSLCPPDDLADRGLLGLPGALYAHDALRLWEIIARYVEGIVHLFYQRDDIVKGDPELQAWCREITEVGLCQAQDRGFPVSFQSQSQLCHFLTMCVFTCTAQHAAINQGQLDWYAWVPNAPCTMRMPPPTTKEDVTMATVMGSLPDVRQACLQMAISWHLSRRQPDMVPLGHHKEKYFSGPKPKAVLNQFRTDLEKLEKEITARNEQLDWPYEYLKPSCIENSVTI
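Purified human 12hLO at 150 nM in 25 mM Hepes, 0.01% Triton X-100, pH 7.0, preincubated 15 min at room temperature with compound. Reaction started with 40 uM arachidonic acid, 30 min at room temperature. Hydroperoxide measured by Fe-xylenol orange, 573/405 nm absorbance ratio.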
PLK1 PBD block: qHTS for Inhibitors of PLK1-PDB (polo-like kinase 1 - polo-box domain): Primary Screen; Plk1 PBD binding of FITC phosphopeptide, fluorescence polarization; Potency, µM, usual class: inhibitors; hit rate 2.8% among 360,000; AID 720504, 2013; note: series mostly up to about 57 µM; nearly all actives have a fitted effect of over 65% in size
Sfp inh: qHTS Assay for Inhibitors of Bacillus subtilis Sfp phosphopantetheinyl transferase (PPTase) | 4'-phosphopantetheinyl transferase ffp (Bacillus subtilis), Q9F4F7 | Biochemical Sfp PPTase activity, qHTS | Potency, µM, actives largely listed as inhibitors | hit rate 3.5% among 310,000;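 note: the enzyme is Sfp with the accession as filed and its product quenches rhodamine fluorescence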
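Reaction rates are the 30-min fluorescence difference (ex 525, em 598 nm) in wells containing 15 nM Sfp, 5 uM rhodamine-CoA and 12.5 uM BHQ-2-YbbR at pH 7.6 with 10 mM MgCl2.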
VDR inhibitor: Inhibitors of the vitamin D receptor (VDR): qHTS. Potency, µM, hits mostly inhibitors. AID 504847, 2011. VDR-SRC2-3 peptide fluorescence polarization, 2 h. hit rate 0.93% among 400,000
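Compounds are added to VDR with labelled SRC2-3 coactivator peptide and held 2 h at room temperature. Inhibition of the VDR–peptide interaction is then read as a change in fluorescence polarization.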
Each line names hits and unclear results; the compound was inactive in the other large screens; ! = a repeat was not active. In the library only some 4.2% were active in any assay of this set; here they are far more common. Calls come from the whole dose curve; as a rule, active = well fitted curve in the direction sought with a large enough effect; inconclusive = small, poorly fitted or top-dose-only effect, or another doubt; inactive = no such curve, though single readings can be large; an effect the other way counts as inactive or inconclusive.

Cc1c(N(C)C(=O)c2ccco2)c(=O)n(-c2ccccc2)n1C	PLK1 PBD block 26.7µM
C=CCn1c(O)c(N=NC(=S)Nc2ccc(OC)c(Cl)c2)c2ccccc21	Sfp inh 1.8µM
Cc1ccc(S(=O)(=O)Nc2cccc(-c3ccc(N4CCCCCC4)nn3)c2)c(C)c1	PLK1 PBD block 27µM, VDR inhibitor inconclusive
Cc1ccc(-c2nc(N)sc2CC(=O)OCC(=O)N(c2ccccc2)C(C)C)cc1	none (no result: PLK1 PBD block, Sfp inh, VDR inhibitor)
Cn1nnc(NC(=O)c2cccs2)n1	none
CC1CCCN(CCOc2ccc(Br)cc2)C1 (configuration not stated)	ALOX12 inh inconclusive, Sfp inh inconclusive
COc1ccc(S(=O)(=O)CCC(=O)NCc2ccc(C)o2)cc1	PLK1 PBD block inconclusive, Sfp inh 50µM, VDR inhibitor inconclusive
CCCCCCCCSc1nnc2[nH]c(=O)cc(N)n12	PLK1 PBD block 3.4µM, VDR inhibitor inconclusive
Cc1ccc(OCC2Cn3c(nc4c3c(=O)[nH]c(=O)n4C)O2)cc1C (configuration not stated)	none
CCc1ccc2cc(-c3ccc(C)c(C)c3)cn2c1	ALOX12 inh 25.1µM (no result: PLK1 PBD block, Sfp inh, VDR inhibitor)
O=C(/C=C/c1ccc(Cl)cc1)c1cc(Cl)cc(Cl)c1O	ALOX12 inh 3.55µM (no result: PLK1 PBD block, Sfp inh, VDR inhibitor)
O=C(O)CN1C(=O)/C(=C\c2ccccc2OCc2ccc(F)cc2)SC1=S	ALOX12 inh inconclusive, PLK1 PBD block 26.7µM, VDR inhibitor inconclusive
c1ccc(-c2nc(CSC3=NCCCN3)cs2)cc1	ALOX12 inh 16µM (no result: PLK1 PBD block, Sfp inh, VDR inhibitor)
COc1cc(C(=O)NCCc2cn3ccccc3n2)cc(OC)c1OC	none
O=C1C(Cl)=C(Nc2cccc(O)c2)C(=O)N1Cc1ccccc1	ALOX12 inh inconclusive, PLK1 PBD block 26.7µM
Cn1c(=O)[nH]c(=O)c2c1nc(Br)n2Cc1ccc(Cl)cc1	none (no result: Sfp inh, VDR inhibitor)
O=[N+]([O-])c1ccc(Cl)c(/C=N/n2c(COc3ccccc3)n[nH]c2=S)c1	ALOX12 inh inconclusive, PLK1 PBD block 23.8µM, Sfp inh inconclusive, VDR inhibitor inconclusive
CNc1nc(-c2ccc3c(c2)CCN3C(=O)CC(C)(C)C)c(C)s1	ALOX12 inh inconclusive, PLK1 PBD block inconclusive
Cc1cc(C)cc(N2C(=O)CC(Sc3nnnn3-c3ccccc3)C2=O)c1 (configuration not stated)	PLK1 PBD block inconclusive
c1ccc(Nc2cc(-c3ccoc3)ncn2)cc1	ALOX12 inh inconclusive, Sfp inh 32µM, VDR inhibitor 11µM (no result: PLK1 PBD block)
Cc1cc(-c2n[nH]c(=S)n2/N=C/C(Cl)=C/c2ccccc2)n[nH]1	ALOX12 inh inconclusive, PLK1 PBD block inconclusive, Sfp inh 50µM, VDR inhibitor inconclusive
COCc1ccc(C(=O)N2CCC3(CC2)CC(c2ccccc2)C(=O)N3)o1 (configuration not stated)	none (no result: PLK1 PBD block, Sfp inh, VDR inhibitor)
Cc1ccc(-c2nc3c(c(=O)[nH]c(=O)n3Cc3ccccc3)n2C)s1	none (no result: ALOX12 inh, PLK1 PBD block, VDR inhibitor)
O=C(c1ccc2c(c1)[nH]c(=O)n2C1CCC(O)CC1)N1CCOCC(O)C1 (configuration not stated)	none (no result: PLK1 PBD block, Sfp inh, VDR inhibitor)
O=C(NC1CC1)c1sc2ccccc2c1Cl	none
COc1ccccc1NC(=O)CCS(=O)(=O)c1ccccc1	none
CN(Cc1ccccc1)C(=O)C1CCN(S(C)(=O)=O)CC1	none
C/C(=N\O)c1cc2c(ccc3ccccc32)oc1=O	none (no result: PLK1 PBD block, Sfp inh, VDR inhibitor)
CCc1c(C)sc(NC(=O)Cn2nc(C(F)(F)F)c3c2CCCC3)c1C#N	PLK1 PBD block 21.2µM, Sfp inh 39.8µM
CCc1ccc(-n2c(=O)c3cccnc3n2CC(=O)Nc2ccccc2C(F)(F)F)cc1	none (no result: PLK1 PBD block, Sfp inh)
COc1ccc(CCNC(=O)C(=O)NCC2OCCN2C(=O)c2ccc(Cl)cc2)cc1OC (configuration not stated)	none
COc1cccc2cc(C(=O)CS(=O)(=O)c3ccc(C(C)(C)C)cc3)c(=O)oc12	PLK1 PBD block 7.52µM
O=C(C[C@@H]1C=C[C@@H](NC(=O)c2cccnc2)[C@@H](CO)O1)NCc1ccncn1	none (no result: Sfp inh, VDR inhibitor)
CCc1ccc(S(=O)(=O)Nc2ccc3nc(N4CCN(CCC#N)CC4)cc(C(=O)O)c3c2)cc1	ALOX12 inh 11µM (no result: PLK1 PBD block, Sfp inh, VDR inhibitor)
O=C(Nc1cccc(S(=O)(=O)N2CCCCCC2)c1)c1ccc2c(c1)OCO2	none
CCOc1ccc(N(C)c2ccc(/C=C3/SC(=S)NC3=O)cc2)cc1	none
Oc1ccc(C2=CSC3=NCCN23)cc1O	ALOX12 inh inconclusive, Sfp inh 89µM
CCOc1ccc(/C(O)=C2/C(=O)C(=O)N(c3ncccn3)C2c2ccc(Cl)cc2)cc1 (configuration not stated)	Sfp inh inconclusive, VDR inhibitor inconclusive
S=c1[nH]nc(COc2ccccc2)n1/N=C/c1ccccc1Br	ALOX12 inh inconclusive, PLK1 PBD block inconclusive
COc1ccc(/C(C)=N/Nc2nc3ccccc3nc2C)cc1	Sfp inh 25µM
CCC(=O)NC(=S)Nc1ccc(NC(=S)NC(=O)c2ccccc2)cc1	ALOX12 inh inconclusive
Cc1cc(Cl)c2oc(C(=O)N3CCOCC3)c(C)c2c1	none (no result: Sfp inh, VDR inhibitor)
COc1ccc(-n2c(=O)cnc3cnc(Oc4cccc(Cl)c4)nc32)cc1	none (no result: PLK1 PBD block)
CC(C)n1ncc2c(C(=O)O)cc(C3CC3)nc21	PLK1 PBD block 30µM, VDR inhibitor inconclusive
COC(=O)c1ccc(OCC(O)CN2CCCN(c3ccc(C(F)(F)F)cn3)CC2)cc1 (configuration not stated)	none (no result: PLK1 PBD block, Sfp inh, VDR inhibitor)
COc1cc(C(=O)NCCc2ccc(F)cc2)c([N+](=O)[O-])cc1OC	PLK1 PBD block 13.4µM
Clc1ccc(-c2csc3ncnc(Cl)c23)cc1	none
O=C(Nc1ccc2c(c1)OCCO2)c1cn(-c2ccc(F)cc2)nn1	none (no result: PLK1 PBD block, Sfp inh, VDR inhibitor)
CCOC(=O)C1=C(O)/C(=C\c2ccc(CNS(=O)(=O)c3ccc(Br)cc3)o2)N=C1C	ALOX12 inh 45µM, PLK1 PBD block inconclusive, Sfp inh inconclusive
CN(C1CCCCC1)S(=O)(=O)c1ccc(C(=O)O)cc1	none
NC(=O)c1c(NC(=O)C2c3ccccc3Oc3ccccc32)sc2c1CCCCC2	PLK1 PBD block inconclusive, Sfp inh 35µM
O=c1cc(CSc2ccc(Cl)cc2)[nH]c2[nH]n(-c3ccccc3)c(=O)c12	ALOX12 inh 40µM, VDR inhibitor inconclusive
COc1ccc(/C=N/NC(=S)NC2CCS(=O)(=O)C2)cc1OC (configuration not stated)	Sfp inh 56µM
CCN1CCN(c2c(/C=C3\SC(=S)N(Cc4ccco4)C3=O)c(C)c(C#N)c(=O)n2C)CC1	ALOX12 inh inconclusive, Sfp inh 25µM
CC(C)c1c(C(=O)N/N=C/c2ccc(OCc3ccc(F)cc3)cc2)nnn1-c1nonc1N	PLK1 PBD block 21µM
CSc1ccccc1NC(=O)C1CCCO1 (configuration not stated)	Sfp inh 79µM
c1cc(-c2nsc(-c3ccncc3)n2)ccn1	PLK1 PBD block 18.9µM, Sfp inh 44.7µM, VDR inhibitor inconclusive
COc1cccc(-c2nn[nH]n2)c1O	Sfp inh 50µM
Cc1ccc(-c2nc3ccccc3[nH]2)s1	Sfp inh 50µM

Assay outcomes: PubChem BioAssay, National Center for Advancing Translational Sciences (NCATS)
